# Assay outcomes deposited in PubChem by The Scripps Research Institute Molecular Screening Center.
# Only some compounds are listed: those with a hit (about 1.1% of all), similar ones and a draw of the others.
# NCOA3 inh: human NCOA3 inhibition. 0.17% of 360,000 active. inhibition, % at 3.6 µM. HEK293 GAL4-SRC3 luciferase reporter, luminescence;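 active means inhibition above a per-campaign cutoff, the mean of all compounds plus 3 SD, cut at about 60% in these data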;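 further: 0% = DMSO-treated cells and 100% = gossypol-treated cells at 36 µM; higher means less SRC3-driven luciferase light from the GAL4 reporter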
# NR5A2 inv ag: suppresses constitutive activity of human LRH-1; HEK293T StAR-luciferase reporter, LRH-1 transfected, 24 h; inhibition, % at 3.6 µM; 0.13% of 360,000 active; AID 602396;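 active means inhibition above the mean inhibition of all tested compounds plus 3 SD, cut at about 73% in these data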;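 further: 0% = DMSO wells and 100% = reporter-only cells lacking LRH-1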
# COUP-TFII inh: blocks human COUP-TFII nuclear receptor. inhibition, % at 8.6 µM. P24468. 0.7% of 370,000 active. AID 686940. HEK293T NGFI-A luciferase reporter, luminescence;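 active means inhibition above a per-plate cutoff, mean inhibition of test wells between control levels plus 3 SD, cut at about 38% in these data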;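 further: cells cotransfected with COUP-TFII expression vector driving the NGFI-A reporter; 0% = median of COUP-TF2 test wells and 100% = reporter-only cells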
# GalR3 antag: human GalR3 antagonism. HEK293 GalR3-CNG cAMP membrane potential fluorescence; galR3 body fused to GalR1 C-terminus. O60755. 0.44% of 360,000 active. inhibition, % at 3 µM;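 active means inhibition above the screen-wide average plus 3 SD, cut at about 13% in these data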;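 further: forskolin and galanin both at EC90 stimulate the cells; cAMP rise reported by CNG channel membrane potential dye signal; 0% = forskolin plus galanin with DMSO and 100% = forskolin alone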
# SRC2 inh: inhibits human steroid receptor coactivator 2. 0.17% of 370,000 active. HEK293 GAL4-SRC2 luciferase reporter, luminescence. Q15596. inhibition, % at 9 µM. AID 651957;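 active means inhibition above the mean inhibition of all tested compounds plus 3 SD, set per campaign, cut at about 52% in these data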;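 further: 0% = DMSO treated cells and 100% = cells given Gossypol at 36 µM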
# SRC1 inh: human NCOA1 inhibition; HEK293 GAL4-SRC1 luciferase reporter, luminescence; 0.12% of 360,000 active; Q15788; inhibition, % at 3.6 µM;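 active means inhibition above the campaign mean plus 3 SD, with each screening campaign given its own cutoff, cut at about 60% in these data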;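 further: 0% = DMSO treated cells and 100% = gossypol at 36 µM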
# Gal4-VP16 ctr: VP16 inhibition counter-screen for COUP-TFII | HEK293 Gal4-VP16 luciferase reporter, luminescence | inhibition, % at 8.5 µM | 25% of 2,500 active | shares compounds with COUP-TFII inh; in the data active means inhibition above about 13%
# COUP-TFII conf: COUP-TFII (NR2F2) inhibition, confirmation assay | shares compounds with COUP-TFII inh | HEK293 NGFI-A luciferase reporter, luminescence | inhibition, % at 8.5 µM | 45% of 2,500 active;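 active means mean inhibition over three repeats above a set limit taken from the earlier primary screen, cut at about 38% in these data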;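 further: 100% = cells given the luciferase reporter alone without the COUP-TF2 vector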
# The depositor's hits bear a star; · = no result shown; ! = not confirmed by another sample.
SMILES,NCOA3 inh,NR5A2 inv ag,COUP-TFII inh,GalR3 antag,SRC2 inh,SRC1 inh,Gal4-VP16 ctr,COUP-TFII conf
CCCCOc1ncnc2c1[nH]c1ccccc12,10,12,49*,-6,-8,-6,-60,33
CC(C)(C)C(=O)Nc1cc2nn(-c3ccccc3)nc2cc1Cl,81*,83*,87*,-2,73*,82*,72*,101*
CCC(CO)Oc1cc(NCc2ccccc2O)c2ncn(C(C)C)c2c1 (stereo not drawn),10,16,43*,-7,14,0,-10,40*
COc1ccccc1NS(=O)(=O)c1ccc(-c2cnc(C3CC3)o2)cc1,9,7,-14,-3,1,17,·,·
O=C(OC12CCCN(C1)/C(=C/c1ccc(Cl)cc1)C2)c1ccco1 (stereo not drawn),·,·,-17,·,2,·,·,·
CC(COc1ccc(Br)cc1)CN1CCC(C(O)(c2ccccc2)c2ccccc2)CC1 (stereo not drawn),·,·,3,·,14,·,·,·
Cc1cc(C)nc(SCc2nnc(SCC(N)=O)n2Cc2ccco2)n1,19,-3,39*,-1,-13,-3,11,11
C[n+]1c2n(c3ccccc31)N=C(c1ccccc1)CS2,18,29,40*,-6,14,1,-1,47*!
COc1ccc(-c2cc(C3CCN(c4ccc(C(C)=O)cc4[N+](=O)[O-])CC3)[nH]n2)cc1,19,-12,42*,-9,27,7,-3,19
CC(C)(C)c1ccc(-c2noc(CCC(=O)Nc3cccnc3)n2)cc1,41,37,78*,-10,80*,21,59*,77*
COc1ccc(C(CNc2ncnc3sccc23)N(C)C)cc1OC (stereo not drawn),3,15,-6,-9,-21,-22,·,·
NC(Cc1ccc(C(F)(F)F)cc1)c1csc(Nc2ccc(S(N)(=O)=O)cc2)n1 (stereo not drawn),-5,-3,8,-5,-4,4,·,·
CCCC/C=C1/[C@H](c2ccccc2)N(C)C2=N[C@@H](c3ccccc3)CC(=O)N21,·,·,17,·,·,·,·,·
O=C(Nc1ccc(Cl)cc1)c1csc(COCCO)n1,-61,-54,4,-4,-5,-34,·,·
CCCN(CC1CC1)C(=O)CNc1nnnn1-c1ccccc1,·,·,3,·,1,·,·,·
CC1(Cc2cc(Cl)ccc2C(F)(F)F)C(=O)Nc2c(Cl)cccc21 (stereo not drawn),9,2,16,-6,19,14,·,·
O=c1cccc2c1c1cc[nH]c3ccc(=O)n2c31,41,12,45*,-7,29,28,-5,8
CC(=O)c1ccc(OCCCC(=O)Nc2ccc(C)c(S(=O)(=O)N3CCCCC3)c2)cc1,11,13,61*,4,38,18,11,40*
COc1cc(NC(=O)c2ccc([N+](=O)[O-])cc2)c(OC)cc1NC(=O)CC(C)C,-14,12,-18,0,-7,-4,·,·
COC(=O)c1ccc2nc(Nc3nc4ccc(F)cc4s3)sc2c1,33,1,52*,-4,7,26,-10,58*
O=C(Nc1nonc1NC(=O)c1cccs1)c1cccs1,30,49,49*,-8,14,30,4,34
Cc1[nH]c2ccccc2c1/C=N/Nc1nncn1N,-34,-21,92*,-3,17,-33,-70,-35
CC(=O)N(/N=C1\Sc2ccccc2C1=O)c1ccccc1C,-66,-118,-41,-1,-72,-101,·,·
O=[N+]([O-])c1ccc(CN2CCN(c3ccc([N+](=O)[O-])cc3)CC2)cc1,11,21,40*,-13,13,5,4,20
CCC(CO)[n+]1c(C)cc(/C=C2\Sc3ccccc3N2Cc2ccccc2)cc1C (stereo not drawn),3,12,85*,10,-22,8,22*,87*
SMILES,NCOA3 inh,NR5A2 inv ag,COUP-TFII inh,GalR3 antag,SRC2 inh,SRC1 inh,Gal4-VP16 ctr,COUP-TFII conf
COc1cccc(-c2nnc3n2N=C(C(C)(C)C)CS3)c1,66*,46,45*,-6,73*,67*,27*,41*
Cc1nnsc1NC(=O)OCc1ccc(C(C)(C)C)cc1,19,39,56*,36*,26,6,-8,38*
C/C(=N\Nc1nc2ccccc2[nH]1)c1cc2ccccc2o1,-22,-23,-12,-12,-56,-49,·,·
CC(CCN1CCC(C(O)(c2ccccc2)c2ccccc2)CC1)Oc1cccc(C(F)(F)F)c1 (stereo not drawn),·,·,16,·,7,·,·,·
COC(=O)[C@]12C[C@H](CC(=O)N3CCSCC3)C(=O)N(Cc3ccc(Cl)cc3Cl)C1=C[C@H](COCc1ccccc1)O[C@@H]2C,·,·,18,·,-4,·,·,·
Cc1ccc(-n2c(-c3ccccc3)c[n+]3c2CCc2ccccc2-3)c(C)c1,71*,68,64*,-7,12,38,17*,57*
COCC(C)n1c(C)cc(C(=O)CSc2nnnn2C2CCCC2)c1C (stereo not drawn),7,-3,41*,-7,9,-2,-82,23
COC(=O)C1CN(C2CC2)CCS(=O)(=O)N1Cc1cn(Cc2ccc(C)cc2)nn1 (stereo not drawn),·,·,4,·,12,·,·,·
Clc1ccc(-c2c[n+]3c(n2-c2ccccc2)SCC3)cc1,7,-10,9,-6,12,-12,·,·
Cc1ccc(-n2ncc3c2CCCC3NC(=O)c2ccoc2)cc1C (stereo not drawn),6,1,-3,-4,-10,-3,·,·
CC(=O)CSc1nnc(-c2ccc3c(c2)OCO3)o1,-110,-129,-12,-5,0,-102,·,·
COc1ccc(C2SCC(=O)N2CCc2ccc(OC)c(OC)c2)cc1 (stereo not drawn),27,26,43*,-8,19,11,-3,19
Cc1cc(C(=O)CSc2ccc(F)cc2)cc(C)c1OC(=S)N(C)C,51,55,73*,-1,51,63*,57*,85*
COc1ccc(C=C2CS(=O)(=O)CC(=Cc3ccc(OC)cc3)C2=O)cc1,40,53,71*,-2,3,36,47*,65*
C=CCN=C1NN=C(c2cc(C)n(CCOC)c2C)CS1,28,-7,86*,-2,70*,13,75*,96*
CCc1noc2cc(-c3ccccc3)n(C)c(=O)c12,·,·,-32,-7,-43,·,·,·
